Reference: the antibiotic and cytotoxicity screens of Wong et al. (2023)
Hit rate of the full screen: of about 39,000 compounds, about 500 (1.3%) were called active. What follows is part of a selection rich in actives, with near analogues and random picks from the rest.

system: S. aureus RN4220; assay: growth inhibition call (relative growth <= 0.2); details: 50 µM

Growth inhibition call, inactive:
CCn1c(Cl)nc2c1c(=O)n(C)c(=O)n2C
C[C@@H]1CN([C@H](C)CO)C(=O)c2cc(C#Cc3ccccc3F)cnc2O[C@H]1CN(C)C(=O)C1CCOCC1
O=C(O)CN(CCN(CC(=O)O)CC(=O)O)CC(=O)O
O=C(N[C@H](c1ccc(F)cc1)c1ccc2ccccc2n1)C1CCN(CCOc2ccc(Cl)cc2Cl)CC1
C=CC[C@@H](CC(=O)NCCO)C(=O)NC[C@@H](OC(=O)[C@@H](CC=C)CC(=O)OC(C)(C)C)c1ccccc1
OC[C@@H]1CCCCN1
Clc1ccc(C(c2ccc(Cl)cc2)[n+]2ccn(C[C@@H](OCc3ccc(Cl)cc3Cl)c3ccc(Cl)cc3Cl)c2)cc1
C[C@H]1CN([C@@H](C)CO)S(=O)(=O)c2ccc(Br)cc2O[C@H]1CN(C)S(=O)(=O)c1ccccc1
CN1CCN(C(=O)C[C@H]2CC[C@@H]3[C@H](COc4ccc(NC(=O)c5cscn5)cc4C(=O)N3C)O2)CC1
CC(C)NC(=O)N(C)C[C@H]1OCCCC[C@H](C)Oc2ccc(NC(=O)Nc3ccccc3)cc2C(=O)N([C@@H](C)CO)C[C@H]1C
Cc1noc(C)c1NC(=O)N(C)C[C@@H]1Oc2ccc(NS(=O)(=O)c3cn(C)cn3)cc2CC(=O)N([C@H](C)CO)C[C@H]1C
COc1cc(CN)cc(OC)c1OC
O=C(NCCN1CCOCC1)[C@@]1(Cc2ccccc2)N=C(c2ccc(OCCCO)cc2)O[C@H]1c1ccccc1
COc1ccc(NC(=O)N(C)C[C@H]2Oc3c(NC(=O)c4ccc(-c5nccs5)cc4)cccc3C(=O)N([C@@H](C)CO)C[C@H]2C)cc1
N[C@@H]1CC[C@@H](CCn2cc(C3(O)CCCC3)nn2)O[C@H]1CO
NCCn1cccn1
CO[C@@H](CN(C)C(=O)Nc1ccc(C(F)(F)F)cc1)[C@H](C)CN(Cc1ccccc1Cl)[C@H](C)CO
CC(=O)OC1(C(C)=O)CCC2C3C=C(C)C4=CC(=O)CCC4(C)C3CCC21C (centres undefined)
NNC(=O)c1ccccc1O
C=CC[C@@H](CC(=O)N(CCO)Cc1ccccc1)C(=O)NCCOC(=O)[C@@H](CC=C)CC(=O)OC(C)(C)C
C[C@H](CO)N1C[C@H](C)[C@H](CN(C)S(=O)(=O)c2ccc(Oc3ccccc3)cc2)OCc2cnnn2CCCC1=O
CO[C@@H]1CN(C)C(=O)c2cc(NS(=O)(=O)CC(F)(F)F)ccc2OC[C@H](C)N(Cc2ccccn2)C[C@H]1C
C[C@H]1CN([C@@H](C)CO)C(=O)c2cc(NC(=O)Nc3ccc(C(F)(F)F)cc3)ccc2O[C@@H]1CN(C)Cc1ccccc1
CN1CCN(C(=O)C[C@@H]2CC[C@H]3[C@@H](COC[C@H](O)CN3C(=O)Nc3cc(Cl)cc(Cl)c3)O2)CC1
O=C(C[C@@H]1CC[C@@H]2[C@H](COC[C@H](O)CN2C(=O)Nc2ccc(C(F)(F)F)cc2)O1)NCCc1ccncc1
C[C@@H]1CN([C@H](C)CO)C(=O)c2cc(NC(=O)Nc3cccc4ccccc34)ccc2O[C@@H]1CN(C)C(=O)NC1CCCCC1

Growth inhibition call, active:
CC1(C)SC2C(NC(=O)C(NC(=O)N3CCNC3=O)c3ccccc3)C(=O)N2C1C(=O)[O-].[Na+] (centres undefined)
COc1cccc2c1C(=O)c1c(O)c3c(c(O)c1C2=O)C[C@](O)(C(C)=O)C[C@H]3O[C@H]1C[C@@H](N)[C@@H](O)[C@@H](C)O1
C[C@@H]1CN([C@H](C)CO)C(=O)c2cccc(NC(=O)Nc3ccc(C(F)(F)F)cc3)c2O[C@@H]1CN(C)C(=O)Nc1ccc(F)cc1
Cc1ccccc1-c1cc(N2CCN(C)CC2)ncc1N(C)C(=O)C(C)(C)c1cc(C(F)(F)F)cc(C(F)(F)F)c1
CCCNC(=O)c1cc2c(c(-c3cccc(-c4cccc(F)c4)c3)n1)[C@H](CCO)N([S@@](=O)C(C)(C)C)C2
CON=C(C(=O)N[C@@H]1C(=O)N2C(C(=O)OCOC(=O)C(C)(C)C)=C(C=Cc3scnc3C)CS[C@H]12)c1csc(N)n1
CNC1C(OC2OC(CO)C(N)C(O)C2O)OC2CC(N)C(OC3C(N)CC(N)C(O)C3O)OC2C1O.O=S(=O)(O)O (centres undefined)
CO[C@H]1C[C@H](O[C@@H]2/C(C)=C/C[C@@H]3C[C@@H](C[C@]4(CC[C@H](C)[C@@H](C5CCCCC5)O4)O3)OC(=O)[C@@H]3C=C(C)/C(=N/O)[C@H]4OC/C(=C\C=C\[C@@H]2C)[C@]43O)O[C@@H](C)[C@@H]1O
